# Measured values published in the supplement of paper PMC4466140.
# ± gives the standard deviation of the averaged measurements.
# Target: AgAbp1
# Test: SPOT peptide array binding signal intensity (averaged, normalized) (arbitrary units (background-subtracted, floor 0; scale differs between SH3 domains)); higher = stronger binding of the SH3 domain to the peptide
# Summary of the method: (§1)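 Binding signal refers to normalized, background-subtracted spot intensity averaged over replicates, expressed in arbitrary units that differ between domains. GST-fused SH3 domains from four yeast species were incubated at 10 μg/ml overnight at 4°C on cellulose membranes of synthetic 15-mer peptides with cysteines replaced by serines. Bound protein was detected with anti-GST antibody, an HRP anti-mouse secondary and luminol, and quantified with Genespotter.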
row,Binder,SPOT peptide array binding signal intensity
1,HPRFVSPRIPSRIVK,258

# Target: AgBbc1
# Test: as above
# Summary of the method: as §1
row,Binder,SPOT peptide array binding signal intensity
1,HPRFVSPRIPSRIVK,502

# Target: AgBem1-D1
# Test: as above
# Summary of the method: as §1
row,Binder,SPOT peptide array binding signal intensity
1,HPRFVSPRIPSRIVK,182

# Target: AgBzz1-D1
# Test: as above
# Summary of the method: as §1
row,Binder,SPOT peptide array binding signal intensity
1,HPRFVSPRIPSRIVK,185

# Target: AgBzz1-D2
# Test: as above
# Summary of the method: as §1
row,Binder,SPOT peptide array binding signal intensity
1,HPRFVSPRIPSRIVK,23.5

# Target: AgCyk3
# Test: as above
# Summary of the method: as §1
row,Binder,SPOT peptide array binding signal intensity
1,HPRFVSPRIPSRIVK,1

# Target: AgFus1
# Test: as above
# Summary of the method: as §1
row,Binder,SPOT peptide array binding signal intensity
1,HPRFVSPRIPSRIVK,239

# Target: AgHof1
# Test: as above
# Summary of the method: as §1
row,Binder,SPOT peptide array binding signal intensity
1,HPRFVSPRIPSRIVK,116

# Target: AgHse1
# Test: as above
# Summary of the method: as §1
row,Binder,SPOT peptide array binding signal intensity
1,HPRFVSPRIPSRIVK,176

# Target: AgLsb1
# Test: as above
# Summary of the method: as §1
row,Binder,SPOT peptide array binding signal intensity
1,HPRFVSPRIPSRIVK,138

# Target: AgLsb4
# Test: as above
# Summary of the method: as §1
row,Binder,SPOT peptide array binding signal intensity
1,HPRFVSPRIPSRIVK,28

# Target: AgMyo5
# Test: as above
# Summary of the method: as §1
row,Binder,SPOT peptide array binding signal intensity
1,HPRFVSPRIPSRIVK,11

# Target: AgNbp2
# Test: as above
# Summary of the method: as §1
row,Binder,SPOT peptide array binding signal intensity
1,HPRFVSPRIPSRIVK,390

# Target: AgRvs167
# Test: as above
# Summary of the method: as §1
row,Binder,SPOT peptide array binding signal intensity
1,HPRFVSPRIPSRIVK,12.3

# Target: AgSho1
# Test: as above
# Summary of the method: as §1
row,Binder,SPOT peptide array binding signal intensity
1,HPRFVSPRIPSRIVK,13

# Target: AgSla1-D1-D2
# Test: as above
# Summary of the method: as §1
row,Binder,SPOT peptide array binding signal intensity
1,HPRFVSPRIPSRIVK,62.5

# Target: AgSla1-D3
# Test: as above
# Summary of the method: as §1
row,Binder,SPOT peptide array binding signal intensity
1,HPRFVSPRIPSRIVK,32.5

# Target: CaAbp1-D1
# Test: as above
# Summary of the method: as §1
row,Binder,SPOT peptide array binding signal intensity
1,HPRFVSPRIPSRIVK,322

# Target: CaAbp1-D2
# Test: as above
# Summary of the method: as §1
row,Binder,SPOT peptide array binding signal intensity
1,HPRFVSPRIPSRIVK,83.5

# Target: CaBbc1
# Test: as above
# Summary of the method: as §1
row,Binder,SPOT peptide array binding signal intensity
1,HPRFVSPRIPSRIVK,1520

# Target: CaBem1-D1
# Test: as above
# Summary of the method: as §1
row,Binder,SPOT peptide array binding signal intensity
1,HPRFVSPRIPSRIVK,226

# Target: CaBzz1-D1
# Test: as above
# Summary of the method: as §1
row,Binder,SPOT peptide array binding signal intensity
1,HPRFVSPRIPSRIVK,255

# Target: CaBzz1-D2
# Test: as above
# Summary of the method: as §1
row,Binder,SPOT peptide array binding signal intensity
1,HPRFVSPRIPSRIVK,149

# Target: CaCyk3
# Test: as above
# Summary of the method: as §1
row,Binder,SPOT peptide array binding signal intensity
1,HPRFVSPRIPSRIVK,17

# Target: CaFus1
# Test: as above
# Summary of the method: as §1
row,Binder,SPOT peptide array binding signal intensity
1,HPRFVSPRIPSRIVK,373

# Target: CaHof1
# Test: as above
# Summary of the method: as §1
row,Binder,SPOT peptide array binding signal intensity
1,HPRFVSPRIPSRIVK,2

# Target: CaHse1
# Test: as above
# Summary of the method: as §1
row,Binder,SPOT peptide array binding signal intensity
1,HPRFVSPRIPSRIVK,25

# Target: CaLsb1
# Test: as above
# Summary of the method: as §1
row,Binder,SPOT peptide array binding signal intensity
1,HPRFVSPRIPSRIVK,1

# Target: CaLsb4
# Test: as above
# Summary of the method: as §1
row,Binder,SPOT peptide array binding signal intensity
1,HPRFVSPRIPSRIVK,933

# Target: CaMyo5
# Test: as above
# Summary of the method: as §1
row,Binder,SPOT peptide array binding signal intensity
1,HPRFVSPRIPSRIVK,13.8

# Target: CaNbp2
# Test: as above
# Summary of the method: as §1
row,Binder,SPOT peptide array binding signal intensity
1,HPRFVSPRIPSRIVK,428

# Target: CaRvs167
# Test: as above
# Summary of the method: as §1
row,Binder,SPOT peptide array binding signal intensity
1,HPRFVSPRIPSRIVK,230

# Target: CaRvs167-3
# Test: as above
# Summary of the method: as §1
row,Binder,SPOT peptide array binding signal intensity
1,HPRFVSPRIPSRIVK,5.75

# Target: CaSho1
# Test: as above
# Summary of the method: as §1
row,Binder,SPOT peptide array binding signal intensity
1,HPRFVSPRIPSRIVK,170

# Target: CaSla1-D1-D2
# Test: as above
# Summary of the method: as §1
row,Binder,SPOT peptide array binding signal intensity
1,HPRFVSPRIPSRIVK,736

# Target: CaSla1-D3
# Test: as above
# Summary of the method: as §1
row,Binder,SPOT peptide array binding signal intensity
1,HPRFVSPRIPSRIVK,11.5

# Target: ScAbp1
# Test: as above
# Summary of the method: as §1
row,Binder,SPOT peptide array binding signal intensity
1,HPRFVSPRIPSRIVK,238

# Target: ScBbc1
# Test: as above
# Summary of the method: as §1
row,Binder,SPOT peptide array binding signal intensity
1,HPRFVSPRIPSRIVK,283

# Target: ScBem1-D1
# Test: as above
# Summary of the method: as §1
row,Binder,SPOT peptide array binding signal intensity
1,HPRFVSPRIPSRIVK,21.5

# Target: ScBzz1-D1
# Test: as above
# Summary of the method: as §1
row,Binder,SPOT peptide array binding signal intensity
1,HPRFVSPRIPSRIVK,62

# Target: ScBzz1-D2
# Test: as above
# Summary of the method: as §1
row,Binder,SPOT peptide array binding signal intensity
1,HPRFVSPRIPSRIVK,73.5

# Target: ScCyk3
# Test: as above
# Summary of the method: as §1
row,Binder,SPOT peptide array binding signal intensity
1,HPRFVSPRIPSRIVK,12

# Target: ScFus1
# Test: as above
# Summary of the method: as §1
row,Binder,SPOT peptide array binding signal intensity
1,HPRFVSPRIPSRIVK,147

# Target: ScHof1
# Test: as above
# Summary of the method: as §1
row,Binder,SPOT peptide array binding signal intensity
1,HPRFVSPRIPSRIVK,8.75

# Target: ScHse1
# Test: as above
# Summary of the method: as §1
row,Binder,SPOT peptide array binding signal intensity
1,HPRFVSPRIPSRIVK,820

# Target: ScLsb1
# Test: as above
# Summary of the method: as §1
row,Binder,SPOT peptide array binding signal intensity
1,HPRFVSPRIPSRIVK,531

# Target: ScLsb2
# Test: as above
# Summary of the method: as §1
row,Binder,SPOT peptide array binding signal intensity
1,HPRFVSPRIPSRIVK,694

# Target: ScLsb3
# Test: as above
# Summary of the method: as §1
row,Binder,SPOT peptide array binding signal intensity
1,HPRFVSPRIPSRIVK,2050

# Target: ScLsb4
# Test: as above
# Summary of the method: as §1
row,Binder,SPOT peptide array binding signal intensity
1,HPRFVSPRIPSRIVK,114

# Target: ScMyo3
# Test: as above
# Summary of the method: as §1
row,Binder,SPOT peptide array binding signal intensity
1,HPRFVSPRIPSRIVK,27

# Target: ScMyo5
# Test: as above
# Summary of the method: as §1
row,Binder,SPOT peptide array binding signal intensity
1,HPRFVSPRIPSRIVK,32.5

# Target: ScNbp2
# Test: as above
# Summary of the method: as §1
row,Binder,SPOT peptide array binding signal intensity
1,HPRFVSPRIPSRIVK,510

# Target: ScPex13
# Test: as above
# Summary of the method: as §1
row,Binder,SPOT peptide array binding signal intensity
1,HPRFVSPRIPSRIVK,86.2

# Target: ScRvs167
# Test: as above
# Summary of the method: as §1
row,Binder,SPOT peptide array binding signal intensity
1,HPRFVSPRIPSRIVK,820

# Target: ScSho1
# Test: as above
# Summary of the method: as §1
row,Binder,SPOT peptide array binding signal intensity
1,HPRFVSPRIPSRIVK,256

# Target: ScSla1-D1-D2
# Test: as above
# Summary of the method: as §1
row,Binder,SPOT peptide array binding signal intensity
1,HPRFVSPRIPSRIVK,720

# Target: ScSla1-D3
# Test: as above
# Summary of the method: as §1
row,Binder,SPOT peptide array binding signal intensity
1,HPRFVSPRIPSRIVK,36

# Target: SpAbp1-D1
# Test: as above
# Summary of the method: as §1
row,Binder,SPOT peptide array binding signal intensity
1,HPRFVSPRIPSRIVK,180

# Target: SpBbc1
# Test: as above
# Summary of the method: as §1
row,Binder,SPOT peptide array binding signal intensity
1,HPRFVSPRIPSRIVK,19

# Target: SpBzz1-D1
# Test: as above
# Summary of the method: as §1
row,Binder,SPOT peptide array binding signal intensity
1,HPRFVSPRIPSRIVK,350

# Target: SpBzz1-D2
# Test: as above
# Summary of the method: as §1
row,Binder,SPOT peptide array binding signal intensity
1,HPRFVSPRIPSRIVK,1
2,VSKLRSPNTPRRLRK,≤ 0

# Target: SpCyk3
# Test: as above
# Summary of the method: as §1
row,Binder,SPOT peptide array binding signal intensity
1,HPRFVSPRIPSRIVK,4
2,VSKLRSPNTPRRLRK,5.75 ± 4.6

# Target: SpHof1
# Test: as above
# Summary of the method: as §1
row,Binder,SPOT peptide array binding signal intensity
1,HPRFVSPRIPSRIVK,145
2,VSKLRSPNTPRRLRK,183 ± 6

# Target: SpHof1-2
# Test: as above
# Summary of the method: as §1
row,Binder,SPOT peptide array binding signal intensity
1,HPRFVSPRIPSRIVK,15.8
2,VSKLRSPNTPRRLRK,17 ± 8.5

# Target: SpHof1-3
# Test: as above
# Summary of the method: as §1
row,Binder,SPOT peptide array binding signal intensity
1,HPRFVSPRIPSRIVK,295
2,VSKLRSPNTPRRLRK,319 ± 74

# Target: SpHse1
# Test: as above
# Summary of the method: as §1
row,Binder,SPOT peptide array binding signal intensity
1,HPRFVSPRIPSRIVK,318
2,VSKLRSPNTPRRLRK,172 ± 74

# Target: SpLsb1
# Test: as above
# Summary of the method: as §1
row,Binder,SPOT peptide array binding signal intensity
1,HPRFVSPRIPSRIVK,1380
2,VSKLRSPNTPRRLRK,33.8 ± 4.6

# Target: SpLsb4
# Test: as above
# Summary of the method: as §1
row,Binder,SPOT peptide array binding signal intensity
1,HPRFVSPRIPSRIVK,2670
2,VSKLRSPNTPRRLRK,2990 ± 950

# Target: SpMyo1
# Test: as above
# Summary of the method: as §1
row,Binder,SPOT peptide array binding signal intensity
1,HPRFVSPRIPSRIVK,49
2,VSKLRSPNTPRRLRK,3.25 ± 2.5

# Target: SpNbp2
# Test: as above
# Summary of the method: as §1
row,Binder,SPOT peptide array binding signal intensity
1,HPRFVSPRIPSRIVK,78.5
2,VSKLRSPNTPRRLRK,109 ± 68

# Target: SpPex13
# Test: as above
# Summary of the method: as §1
row,Binder,SPOT peptide array binding signal intensity
1,HPRFVSPRIPSRIVK,32
2,VSKLRSPNTPRRLRK,5.5 ± 2.1

# Target: SpRvs167
# Test: as above
# Summary of the method: as §1
row,Binder,SPOT peptide array binding signal intensity
1,HPRFVSPRIPSRIVK,254
2,VSKLRSPNTPRRLRK,195 ± 91

# Target: SpSla1-D1-D2
# Test: as above
# Summary of the method: as §1
row,Binder,SPOT peptide array binding signal intensity
1,HPRFVSPRIPSRIVK,1.5
2,VSKLRSPNTPRRLRK,10.2 ± 3.9

# Target: SpSla1-D3
# Test: as above
# Summary of the method: as §1
row,Binder,SPOT peptide array binding signal intensity
1,HPRFVSPRIPSRIVK,11
2,VSKLRSPNTPRRLRK,2.5 ± 0.71
